In PubChem BioAssay:
Calls of active or inactive are those of the source.

Tests used:
[1] = binders of probe aFSTL3 on microarray, primary screen, stem cell growth factor project, biochemical, small-molecule microarray, fluorescence 635/667 (AID 1064); conditions: higher = more signal;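 also: measures binding of the biotinylated anti-FSTL3 antibody to printed compounds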
[2] = binders from COS7 lysate, DM2A8 probe, primary screen, torsin A project, cell lysate, small-molecule microarray, fluorescence 635/667 (AID 1065); conditions: higher = more signal, COS7 lysate expressing mutant human TOR1A
[3] = binders of probe aFGF2 on microarray, primary screen, stem cell growth factor project, biochemical, small-molecule microarray, fluorescence 635/667 (AID 1067); conditions: higher = more signal;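 also: measures binding of biotinylated aFGF2 protein to printed compounds on slides; z-score merges feature fluorescence and signal-to-noise across triplicate slides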
[4] = binders of probe aFGF10 on microarray, primary screen, stem cell growth factor project, biochemical, small-molecule microarray, fluorescence 635/667 (AID 1071); conditions: higher = more signal;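 also: score merges 667 nm spot intensity and signal to noise from triplicate slides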
[5] = target: Neurogenic locus notch homolog protein 2 (Homo sapiens) (UniProt Q04721); experiment: Notch2 binders on small-molecule microarrays, primary screen, biochemical, small-molecule microarray, 635 nm fluorescence, stem cell growth factors (AID 1073); conditions: Notch2 binding, higher = more signal
[6] = target: Pro-neuregulin-1, membrane-bound isoform (Homo sapiens) (UniProt Q02297); experiment: NRG1 binders on small-molecule microarrays, primary screen, psychiatric disease protein project, biochemical, small-molecule microarray, fluorescence 635/667 (AID 1075); conditions: NRG1 binding, 635 nm fluorescence, higher = more signal;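 also: score combines 667 nm spot fluorescence with signal to noise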
[7] = test system: Neuregulin-1 EGF-like domain; experiment: binders of neuregulin-1 EGF-like domain, primary screen, biochemical, small-molecule microarray, 635 nm fluorescence (AID 1081); conditions: small-molecule microarray binding, higher = more signal;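 also: binding of the protein to compounds printed on small-molecule microarray slides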
[8] = FRG1 promoter luciferase signal modulators, primary screen, FRG1 inhibition for FSHD, cell-based, C2C12 myotubes, firefly/Renilla luciferase, luminescence (AID 1084); conditions: higher = more signal, called active from +8 up or from −8 down
[9] = binders of probe aFST on microarray, primary screen, stem cell growth factor project, biochemical, small-molecule microarray, fluorescence 635/667 (AID 1086); conditions: higher = more signal;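 also: score merges 667 nm fluorescence with signal-to-noise of each printed compound spot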
[10] = binders of probe aHhip on microarray, primary screen, stem cell growth factor project, biochemical, small-molecule microarray, fluorescence 635/667 (AID 1087); conditions: higher = more signal;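 also: score merges spot fluorescence at 667nm with spot signal to noise ratio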
[11] = test system: PRMT1 (protein arginine N-methyltransferase 1); experiment: PRMT1 binders on small-molecule microarrays, primary screen, biochemical, small-molecule microarray, 635 nm fluorescence (AID 1088); conditions: small-molecule microarray binding, higher = more signal;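 also: binding of Prmt1 protein to compounds spotted on small-molecule microarray slides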
[12] = yeast growth modulation, basal conditions, primary screen, YJM789 clinical isolate, OD600, 24 h (AID 1089);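 also: growth of clinical yeast isolate S. cerevisiae YJM 789 seeded 1000 cells per well; test concentration not given here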; conditions: S. cerevisiae YJM789 growth, higher = more signal, called active from +8 up or from −8 down
[13] = fission yeast growth modulation, primary screen, strain 972, OD600, 24 h, no modulator (AID 1090);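 also: basal condition with compound alone and no growth modifier present; test concentration not given here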; conditions: S. pombe 972 growth, higher = more signal, called active from +8 up or from −8 down
[14] = S. cerevisiae growth modulation with rapamycin, primary screen, strain BY4716, OD600, 96 h (AID 1091); conditions: higher = more signal, called active from +8 up or from −8 down; also: test concentration not given here
[15] = target: Torsin-1A-interacting protein 2 (Homo sapiens) (UniProt Q8NFQ8); experiment: LULL1 binders on small-molecule microarray, primary screen, cell lysate, human LULL1 lysate, 635/667 nm fluorescence (AID 1092); conditions: hLULL1 lysate binding, 635 nm fluorescence, higher = more signal;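 also: probe is lysate of COS7 cells overexpressing human LULL1; score merges per-feature 667 nm fluorescence with signal-to-noise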
[16] = E. coli growth modulation, two-sided OD650, primary screen, E. coli filamentation project, strain DRC41, 24 h (AID 1093); conditions: OD650, 24 h, higher = more signal, called active from +8 up or from −8 down;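 also: MC1000 strain lacking acrAB efflux and sulA so SOS filamentation is blocked; test concentration not given here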
[17] = small-molecule microarray binders of probe aLefty2, primary screen, biochemical, biotinylated probe, 635/667 nm fluorescence (AID 1094); conditions: higher = more signal;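 also: score merges spot fluorescence near 667 nm with spot signal-to-noise ratio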
[18] = test system: Noggin (protein binding on small-molecule microarray); experiment: Noggin binders on small-molecule microarray, primary screen, biochemical, 635/667 nm fluorescence (AID 1095); conditions: 635 nm fluorescence, higher = more signal;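 also: score merges 667 nm feature fluorescence with signal to noise over triplicate slides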
[19] = target: Neurogenic locus notch homolog protein 3 (Homo sapiens) (UniProt Q9UM47); experiment: NOTCH3 binders on small-molecule microarray, primary screen, biochemical, 635/667 nm fluorescence (AID 1096); conditions: NOTCH3 binding, 635 nm fluorescence, higher = more signal
[20] = small-molecule microarray binders of probe aEGFR, primary screen, biochemical, biotinylated probe, 635/667 nm fluorescence (AID 1097); conditions: higher = more signal;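 also: probe is a biotinylated anti-EGFR antibody binding compounds printed on slides; score combines fluorescence near 667 nm and signal to noise of each spot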

Torsin-1A-interacting protein 2 (Homo sapiens), sequence (Q8NFQ8 whole entry, looked up): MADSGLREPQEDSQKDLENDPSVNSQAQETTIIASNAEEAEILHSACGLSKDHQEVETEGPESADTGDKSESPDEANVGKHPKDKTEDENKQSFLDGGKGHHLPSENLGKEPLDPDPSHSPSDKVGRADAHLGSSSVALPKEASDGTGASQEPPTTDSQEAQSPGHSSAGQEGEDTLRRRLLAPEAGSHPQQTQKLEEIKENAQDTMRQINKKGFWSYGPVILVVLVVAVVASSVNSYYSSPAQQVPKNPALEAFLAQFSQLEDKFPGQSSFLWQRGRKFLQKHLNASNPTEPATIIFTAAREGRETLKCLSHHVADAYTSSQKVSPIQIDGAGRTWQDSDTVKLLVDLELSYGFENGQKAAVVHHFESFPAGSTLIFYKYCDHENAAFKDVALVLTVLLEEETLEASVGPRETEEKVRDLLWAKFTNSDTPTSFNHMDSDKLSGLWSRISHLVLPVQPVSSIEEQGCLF
Pro-neuregulin-1, membrane-bound isoform (Homo sapiens), sequence (Q02297 whole entry, looked up, the tested form may be a part, canonical isoform): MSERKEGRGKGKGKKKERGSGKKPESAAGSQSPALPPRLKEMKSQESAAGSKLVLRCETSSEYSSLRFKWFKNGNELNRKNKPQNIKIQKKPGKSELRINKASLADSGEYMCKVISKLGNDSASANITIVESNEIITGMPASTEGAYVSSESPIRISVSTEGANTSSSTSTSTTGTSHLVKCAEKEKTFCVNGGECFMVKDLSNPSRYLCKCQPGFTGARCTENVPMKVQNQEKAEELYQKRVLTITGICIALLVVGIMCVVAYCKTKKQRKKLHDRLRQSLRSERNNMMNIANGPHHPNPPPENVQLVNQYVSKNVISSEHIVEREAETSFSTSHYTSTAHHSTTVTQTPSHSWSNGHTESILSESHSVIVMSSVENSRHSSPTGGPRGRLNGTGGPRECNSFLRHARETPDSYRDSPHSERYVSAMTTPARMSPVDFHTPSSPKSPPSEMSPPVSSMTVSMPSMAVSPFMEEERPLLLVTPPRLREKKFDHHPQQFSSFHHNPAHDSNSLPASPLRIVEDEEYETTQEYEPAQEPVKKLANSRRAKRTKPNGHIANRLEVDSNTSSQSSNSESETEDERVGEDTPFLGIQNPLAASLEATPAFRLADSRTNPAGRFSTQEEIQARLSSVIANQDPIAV
Neurogenic locus notch homolog protein 3 (Homo sapiens), sequence (Q9UM47 whole entry, looked up): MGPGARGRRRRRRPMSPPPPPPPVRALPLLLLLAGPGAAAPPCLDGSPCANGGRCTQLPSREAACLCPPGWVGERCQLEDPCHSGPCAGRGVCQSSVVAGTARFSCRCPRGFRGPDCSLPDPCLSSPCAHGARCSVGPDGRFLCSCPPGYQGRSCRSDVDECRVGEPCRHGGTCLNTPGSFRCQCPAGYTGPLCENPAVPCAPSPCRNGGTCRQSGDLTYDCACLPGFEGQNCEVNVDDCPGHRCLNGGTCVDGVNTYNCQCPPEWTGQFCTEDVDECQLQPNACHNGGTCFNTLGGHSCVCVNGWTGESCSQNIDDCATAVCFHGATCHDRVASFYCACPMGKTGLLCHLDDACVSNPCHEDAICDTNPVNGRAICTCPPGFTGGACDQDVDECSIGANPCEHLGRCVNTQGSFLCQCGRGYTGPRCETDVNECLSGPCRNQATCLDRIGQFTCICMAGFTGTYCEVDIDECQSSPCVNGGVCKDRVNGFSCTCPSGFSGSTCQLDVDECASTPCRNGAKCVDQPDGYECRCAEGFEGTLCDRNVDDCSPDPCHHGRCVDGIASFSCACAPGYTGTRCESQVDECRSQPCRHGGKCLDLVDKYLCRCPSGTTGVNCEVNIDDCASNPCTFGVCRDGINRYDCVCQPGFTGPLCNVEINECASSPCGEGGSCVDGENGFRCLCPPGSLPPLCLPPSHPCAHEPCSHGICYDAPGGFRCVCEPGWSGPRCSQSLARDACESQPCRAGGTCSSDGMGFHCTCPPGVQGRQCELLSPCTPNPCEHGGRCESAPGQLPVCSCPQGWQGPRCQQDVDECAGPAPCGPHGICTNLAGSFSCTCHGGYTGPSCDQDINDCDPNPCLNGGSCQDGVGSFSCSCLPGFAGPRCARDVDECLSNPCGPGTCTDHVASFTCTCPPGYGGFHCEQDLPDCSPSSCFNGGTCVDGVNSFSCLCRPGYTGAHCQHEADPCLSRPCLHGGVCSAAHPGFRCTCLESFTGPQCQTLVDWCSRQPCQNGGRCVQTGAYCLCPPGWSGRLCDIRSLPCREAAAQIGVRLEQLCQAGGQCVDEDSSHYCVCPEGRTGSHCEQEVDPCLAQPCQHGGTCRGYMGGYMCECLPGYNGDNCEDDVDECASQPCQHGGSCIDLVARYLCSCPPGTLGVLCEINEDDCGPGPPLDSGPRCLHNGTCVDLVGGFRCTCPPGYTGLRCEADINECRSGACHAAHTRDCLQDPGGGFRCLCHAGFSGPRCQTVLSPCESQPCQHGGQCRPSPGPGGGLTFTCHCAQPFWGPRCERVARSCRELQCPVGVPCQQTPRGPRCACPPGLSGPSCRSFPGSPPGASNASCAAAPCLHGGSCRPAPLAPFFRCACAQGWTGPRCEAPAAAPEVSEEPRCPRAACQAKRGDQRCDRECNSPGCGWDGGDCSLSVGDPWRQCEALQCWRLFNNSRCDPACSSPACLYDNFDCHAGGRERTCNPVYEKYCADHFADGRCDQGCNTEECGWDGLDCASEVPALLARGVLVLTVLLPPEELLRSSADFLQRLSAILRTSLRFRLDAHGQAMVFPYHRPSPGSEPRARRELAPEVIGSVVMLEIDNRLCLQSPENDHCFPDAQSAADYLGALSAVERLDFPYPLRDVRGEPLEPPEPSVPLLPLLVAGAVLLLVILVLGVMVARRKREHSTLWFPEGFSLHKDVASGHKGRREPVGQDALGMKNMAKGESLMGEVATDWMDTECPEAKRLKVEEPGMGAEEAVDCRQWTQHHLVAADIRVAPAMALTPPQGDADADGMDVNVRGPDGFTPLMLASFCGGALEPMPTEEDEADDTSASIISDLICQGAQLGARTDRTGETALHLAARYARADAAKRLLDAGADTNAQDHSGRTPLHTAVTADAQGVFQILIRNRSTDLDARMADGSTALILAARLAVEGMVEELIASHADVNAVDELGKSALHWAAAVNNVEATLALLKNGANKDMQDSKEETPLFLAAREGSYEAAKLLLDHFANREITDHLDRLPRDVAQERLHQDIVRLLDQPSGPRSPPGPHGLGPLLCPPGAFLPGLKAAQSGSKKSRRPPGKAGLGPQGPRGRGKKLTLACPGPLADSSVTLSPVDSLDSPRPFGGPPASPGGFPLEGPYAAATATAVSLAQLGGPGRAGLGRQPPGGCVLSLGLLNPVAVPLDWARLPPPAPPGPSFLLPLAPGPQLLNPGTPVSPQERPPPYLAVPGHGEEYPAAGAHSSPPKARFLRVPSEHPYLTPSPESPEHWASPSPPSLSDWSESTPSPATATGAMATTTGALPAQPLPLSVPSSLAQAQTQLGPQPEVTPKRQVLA

Row | Compound | composite z-score [1] | composite z-score [2] | composite z-score [3] | composite z-score [4] | composite z-score [5] | composite z-score [6] | composite z-score [7] | z-score [8] | composite z-score [9] | composite z-score [10] | composite z-score [11] | z-score [12] | z-score [13] | z-score [14] | composite z-score [15] | z-score [16] | composite z-score [17] | composite z-score [18] | composite z-score [19] | composite z-score [20]
1 | CCOC(=O)C[C@H]1[C@H](OC(=O)Cc2ccc3c(c2)OCO3)[C@@H](NC(=O)Cc2ccc(OC)cc2)c2cc(OCCCO)ccc2N1C(=O)c1ccccc1 | -0.244 | 0.188 | -0.11 | 0.494 | 0.608 | 0.416 | 0.436 | -1.38 (inactive) | 0.447 | -0.353 | 1.26 | -0.13 (inactive) | 0.0145 (inactive) | 0.234 (inactive) | 1.37 | 1.26 (inactive) | -0.0846 | 0.0653 | 0.608 | 0.0032
2 | COCCOC(=O)N1C(=O)[C@@]2(c3cc(C#CCC(C(=O)OC)C(=O)OC)ccc31)[C@H](c1ccc(OCCO)cc1)N1[C@H](c3ccccc3)[C@H](c3ccccc3)OC(=O)[C@H]1[C@@H]2C(=O)N1CCN(c2ncccn2)CC1 | -0.372 | 1.32 | -0.0431 | 0.905 | 1.25 | 1.64 | 1.14 | 0.977 (inactive) | 0.789 | 0.142 | 1.45 | 1.07 (inactive) | 0.934 (inactive) | 6.44 (inactive) | 3.17 | 1.75 (inactive) | 0.0112 | 1.17 | 1.07 | 0.0397
3 | C=C(C(=O)CC[C@H](OC(=O)c1cccnc1)c1cccc(OCCO)c1)C(C)C | 0.483 | 0.401 | -0.157 | -0.195 | -1.26 | -0.593 | 0.484 | 0.243 (inactive) | -0.809 | 0.238 | 1.03 | 0.865 (inactive) | 0.167 (inactive) | 1.1 (inactive) | 0.391 | 0.483 (inactive) | -0.017 | -0.367 | -0.424 | -0.0238
4 | COC(=O)[C@@]1(Cc2ccccc2)[C@H]2c3cc(C(=O)N4CCCC4)[nH]c3C[C@H]2CN1C(=O)c1ccccc1 | 0.718 | 0.065 | 0.134 | -0.0267 | 1.13 | 1.29 | 0.664 | 0.535 (inactive) | 0.623 | -0.133 | -1.74 | -0.202 (inactive) | 1.02 (inactive) | 0.0237 (inactive) | 3.51 | -0.156 (inactive) | 0.134 | -0.463 | -0.0434 | -0.122
5 | COC(=O)[C@H](Cc1ccccc1)N1CC(/C=C/C2CC2)=C[C@@H]1[C@@H](O)Cc1ccccc1 | -0.549 | 0.0784 | -0.0093 | 1.23 | 1.38 | 0.947 | 1.11 | -1.09 (inactive) | 0.707 | 0.177 | 1.46 | 0.107 (inactive) | -3.04 (inactive) | 0.423 (inactive) | 1.66 | 0.559 (inactive) | 0.0166 | 0.685 | 0.9 | 0.009
6 | O=C1OCC=C[C@H]2OC34C=CCN(c5ccc(Cl)cc5)C(=O)[C@H]3N(CCCCCO)C(=O)[C@@H]4[C@@H]12 (stereo not given in full) | 0.716 | 1.77 | -0.163 | -0.815 | -1.07 | -0.0571 | 1.06 | -0.633 (inactive) | -0.354 | -0.236 | -0.449 | -0.984 (inactive) | -1.03 (inactive) | -0.497 (inactive) | 2.58 | 1 (inactive) | -0.117 | -1.64 | -0.68 | -0.208
7 | O=C(O)[C@]1(Cc2ccccc2)N=C(c2ccc(OCCCO)cc2)O[C@@H]1c1ccccc1 | 0.428 | -1.31 | -0.135 | -0.321 | 0.0148 | 1.45 | 0.847 | -0.737 (inactive) | 0.378 | -0.164 | -1.27 | 0.624 (inactive) | -0.695 (inactive) | 0.286 (inactive) | 1.55 | 0.377 (inactive) | -0.143 | -0.849 | -0.786 | -0.208
8 | CN(C)CCCNC(=O)[C@@H]1c2ccccc2C(=O)N(Cc2ccc(OC(F)(F)F)cc2)[C@H]1c1ccc(CO)cc1 | -0.212 | -0.103 | -0.113 | -0.133 | -0.0854 | 1.22 | 1.15 | -1.22 (inactive) | 0.18 | 0.287 | 1.54 | -1.02 (inactive) | -1.06 (inactive) | -1.41 (inactive) | 2.22 | -0.883 (inactive) | -0.0654 | 0.912 | 0.951 | -0.171
9 | COCCOC(=O)N1C(=O)[C@@]2(c3cc(C#CC4(O)CCCCCC4)ccc31)[C@H](C(=O)N1CCCCCCC1)[C@H]1C(=O)O[C@H](c3ccccc3)[C@H](c3ccccc3)N1[C@@H]2c1ccc(OCCO)cc1 | 3.43 | 1.62 | 0.79 | 1.2 | 1.26 | 2.18 | 1.24 | -3.21 (inactive) | 3.29 | 1.77 | 1.53 | 0.474 (inactive) | 0.638 (inactive) | 2.39 (inactive) | 3.7 | 1.82 (inactive) | 1.77 | 1.89 | 1.03 | 0.757
10 | O=C1c2ccccc2[C@@]2(Cc3ccccc3N(C3CC3)C2=O)[C@H](c2ccc(CO)cc2)N1C1CCCCC1 | -0.0266 | -0.625 | -0.0325 | -0.015 | -0.119 | 0.123 | -0.716 | 0.291 (inactive) | -0.0416 | -0.0994 | -0.767 | -0.451 (inactive) | 0.285 (inactive) | -0.728 (inactive) | 1.79 | -0.1 (inactive) | -0.17 | -0.699 | -0.938 | -0.168
